According to the supplement of paper PMC7724964:

T1: ARID4A 568-634 Tudor-knot (domain begin residue: 568, domain end residue: 634), P29374
T1 chain: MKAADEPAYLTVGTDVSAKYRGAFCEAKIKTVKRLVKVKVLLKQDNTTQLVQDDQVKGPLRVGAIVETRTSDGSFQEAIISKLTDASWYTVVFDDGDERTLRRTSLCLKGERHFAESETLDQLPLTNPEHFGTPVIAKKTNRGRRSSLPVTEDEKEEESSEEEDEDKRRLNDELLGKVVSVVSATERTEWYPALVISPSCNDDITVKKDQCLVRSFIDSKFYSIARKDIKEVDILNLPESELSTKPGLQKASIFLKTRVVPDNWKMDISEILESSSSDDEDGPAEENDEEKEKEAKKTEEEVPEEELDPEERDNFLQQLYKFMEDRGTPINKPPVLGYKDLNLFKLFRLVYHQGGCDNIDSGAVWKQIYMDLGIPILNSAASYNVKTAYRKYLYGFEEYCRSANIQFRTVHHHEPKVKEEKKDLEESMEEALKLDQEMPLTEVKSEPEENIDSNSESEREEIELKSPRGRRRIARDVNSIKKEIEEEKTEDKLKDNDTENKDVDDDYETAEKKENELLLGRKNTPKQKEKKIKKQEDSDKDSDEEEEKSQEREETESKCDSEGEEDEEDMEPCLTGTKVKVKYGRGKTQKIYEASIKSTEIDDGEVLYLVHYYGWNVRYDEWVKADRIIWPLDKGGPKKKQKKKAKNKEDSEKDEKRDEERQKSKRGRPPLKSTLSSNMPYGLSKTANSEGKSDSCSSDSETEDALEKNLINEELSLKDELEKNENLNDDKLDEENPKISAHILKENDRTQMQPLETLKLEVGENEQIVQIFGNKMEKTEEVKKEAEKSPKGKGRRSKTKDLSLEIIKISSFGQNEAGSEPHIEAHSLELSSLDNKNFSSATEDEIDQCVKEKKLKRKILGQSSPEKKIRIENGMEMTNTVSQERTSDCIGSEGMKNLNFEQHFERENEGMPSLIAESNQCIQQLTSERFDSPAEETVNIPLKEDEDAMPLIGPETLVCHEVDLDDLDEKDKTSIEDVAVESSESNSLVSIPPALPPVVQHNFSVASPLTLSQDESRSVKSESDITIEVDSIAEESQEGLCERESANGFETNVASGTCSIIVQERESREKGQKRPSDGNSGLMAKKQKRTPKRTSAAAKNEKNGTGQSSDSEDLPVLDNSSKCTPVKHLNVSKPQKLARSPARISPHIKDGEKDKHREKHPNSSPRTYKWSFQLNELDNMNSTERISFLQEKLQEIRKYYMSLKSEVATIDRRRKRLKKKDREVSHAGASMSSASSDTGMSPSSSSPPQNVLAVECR

T2: LBR 1-67 LBR_tudor (domain begin residue: 1, domain end residue: 67), Q14739
T2 chain: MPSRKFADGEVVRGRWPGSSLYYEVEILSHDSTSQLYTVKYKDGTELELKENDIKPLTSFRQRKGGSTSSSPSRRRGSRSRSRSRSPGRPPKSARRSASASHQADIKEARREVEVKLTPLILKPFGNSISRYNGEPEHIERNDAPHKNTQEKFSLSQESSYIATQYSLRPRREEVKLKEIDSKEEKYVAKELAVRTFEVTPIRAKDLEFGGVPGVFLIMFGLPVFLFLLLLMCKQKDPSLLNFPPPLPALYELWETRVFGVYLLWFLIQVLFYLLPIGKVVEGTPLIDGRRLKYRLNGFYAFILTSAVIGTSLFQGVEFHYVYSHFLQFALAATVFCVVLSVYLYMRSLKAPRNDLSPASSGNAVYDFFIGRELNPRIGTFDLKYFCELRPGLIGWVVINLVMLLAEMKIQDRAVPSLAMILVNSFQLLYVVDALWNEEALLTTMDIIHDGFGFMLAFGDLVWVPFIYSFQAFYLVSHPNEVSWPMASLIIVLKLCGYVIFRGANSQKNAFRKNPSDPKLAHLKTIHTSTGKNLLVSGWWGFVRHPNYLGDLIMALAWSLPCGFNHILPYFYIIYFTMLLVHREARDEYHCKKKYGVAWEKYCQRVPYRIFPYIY

T3: SND1 650-910 TUDOR+SNase (domain begin residue: 650, domain end residue: 910), Q7KZF4
T3 chain: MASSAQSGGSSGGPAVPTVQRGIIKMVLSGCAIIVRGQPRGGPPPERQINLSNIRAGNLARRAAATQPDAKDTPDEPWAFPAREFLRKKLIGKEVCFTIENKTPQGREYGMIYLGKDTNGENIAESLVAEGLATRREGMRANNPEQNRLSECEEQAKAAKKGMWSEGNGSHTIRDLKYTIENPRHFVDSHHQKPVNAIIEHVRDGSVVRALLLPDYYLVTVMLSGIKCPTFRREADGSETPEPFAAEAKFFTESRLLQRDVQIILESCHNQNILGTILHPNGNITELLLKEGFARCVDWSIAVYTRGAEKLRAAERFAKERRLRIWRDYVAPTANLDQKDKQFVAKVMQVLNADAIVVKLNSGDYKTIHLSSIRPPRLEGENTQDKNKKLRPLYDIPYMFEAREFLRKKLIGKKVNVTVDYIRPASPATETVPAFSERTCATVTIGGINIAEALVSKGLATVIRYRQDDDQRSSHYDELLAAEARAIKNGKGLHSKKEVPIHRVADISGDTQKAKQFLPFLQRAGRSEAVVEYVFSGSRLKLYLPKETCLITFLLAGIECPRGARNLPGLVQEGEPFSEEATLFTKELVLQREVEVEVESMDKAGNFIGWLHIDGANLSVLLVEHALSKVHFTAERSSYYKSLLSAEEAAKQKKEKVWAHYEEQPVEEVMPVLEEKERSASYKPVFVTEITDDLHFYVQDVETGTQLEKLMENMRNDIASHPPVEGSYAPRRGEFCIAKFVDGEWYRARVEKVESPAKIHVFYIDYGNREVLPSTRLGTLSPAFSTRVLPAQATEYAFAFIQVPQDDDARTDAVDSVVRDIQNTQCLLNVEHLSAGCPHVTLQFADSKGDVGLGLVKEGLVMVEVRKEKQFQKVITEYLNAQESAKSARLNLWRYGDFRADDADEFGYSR

T4: TDRD1 261-449 TUDOR (domain begin residue: 261, domain end residue: 449), Q9BXT4
T4 chain: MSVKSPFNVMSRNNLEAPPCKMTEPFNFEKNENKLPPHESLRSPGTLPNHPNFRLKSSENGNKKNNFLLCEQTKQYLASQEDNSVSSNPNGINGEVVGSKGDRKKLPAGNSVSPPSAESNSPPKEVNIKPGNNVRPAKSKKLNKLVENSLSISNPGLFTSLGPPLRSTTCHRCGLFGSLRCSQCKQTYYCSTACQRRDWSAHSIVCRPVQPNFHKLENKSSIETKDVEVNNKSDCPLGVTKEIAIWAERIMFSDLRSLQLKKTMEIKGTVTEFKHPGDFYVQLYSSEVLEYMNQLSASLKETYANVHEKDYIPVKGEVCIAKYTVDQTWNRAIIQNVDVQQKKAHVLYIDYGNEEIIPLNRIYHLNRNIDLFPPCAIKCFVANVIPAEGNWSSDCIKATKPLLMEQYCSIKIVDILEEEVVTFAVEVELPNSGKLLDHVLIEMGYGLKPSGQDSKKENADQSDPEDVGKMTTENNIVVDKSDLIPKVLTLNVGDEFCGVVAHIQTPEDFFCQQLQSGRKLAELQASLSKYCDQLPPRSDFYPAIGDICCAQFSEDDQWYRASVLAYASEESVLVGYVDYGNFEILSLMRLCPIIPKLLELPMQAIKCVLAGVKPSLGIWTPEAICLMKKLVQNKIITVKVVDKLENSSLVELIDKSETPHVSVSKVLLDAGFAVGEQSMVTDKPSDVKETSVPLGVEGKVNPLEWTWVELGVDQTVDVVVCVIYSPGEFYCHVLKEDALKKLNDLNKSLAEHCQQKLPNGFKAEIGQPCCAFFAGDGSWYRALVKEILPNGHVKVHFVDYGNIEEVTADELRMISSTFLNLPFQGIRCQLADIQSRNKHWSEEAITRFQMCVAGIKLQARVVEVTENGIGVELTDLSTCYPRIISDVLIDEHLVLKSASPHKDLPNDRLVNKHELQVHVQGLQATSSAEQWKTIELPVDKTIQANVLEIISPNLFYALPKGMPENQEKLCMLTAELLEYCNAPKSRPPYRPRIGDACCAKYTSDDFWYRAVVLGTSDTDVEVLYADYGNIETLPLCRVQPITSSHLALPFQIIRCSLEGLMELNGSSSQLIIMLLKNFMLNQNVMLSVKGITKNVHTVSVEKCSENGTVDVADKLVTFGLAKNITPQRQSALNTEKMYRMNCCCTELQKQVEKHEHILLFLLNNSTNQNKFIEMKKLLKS

T5: ZGPAT 120-268 zf-CCCH+TUDOR (domain begin residue: 120, domain end residue: 268), Q8N5A5
T5 chain: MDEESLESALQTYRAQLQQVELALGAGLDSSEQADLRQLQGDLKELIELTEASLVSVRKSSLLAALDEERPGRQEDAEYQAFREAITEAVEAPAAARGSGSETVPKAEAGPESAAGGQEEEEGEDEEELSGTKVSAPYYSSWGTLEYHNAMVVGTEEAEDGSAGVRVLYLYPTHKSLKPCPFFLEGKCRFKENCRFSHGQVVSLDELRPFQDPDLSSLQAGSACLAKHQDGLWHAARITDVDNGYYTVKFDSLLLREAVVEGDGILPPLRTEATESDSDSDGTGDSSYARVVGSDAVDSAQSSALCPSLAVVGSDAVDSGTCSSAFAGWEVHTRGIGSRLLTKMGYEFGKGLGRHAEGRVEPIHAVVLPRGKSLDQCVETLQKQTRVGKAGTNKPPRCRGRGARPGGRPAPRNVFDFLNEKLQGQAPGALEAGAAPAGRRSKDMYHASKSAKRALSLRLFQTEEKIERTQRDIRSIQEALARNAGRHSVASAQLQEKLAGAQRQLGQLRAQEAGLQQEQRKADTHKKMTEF


Molecular target: T1, ARID4A 568-634 Tudor-knot (domain begin …
Experiment: phage ELISA signal ratio (GST-PRM binding over GST background); higher = stronger binding of peptide-phage to the PRM
Method: (§1)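 Phage-displayed random hexadecapeptides (Cys-free, flanked by invariant Gly linkers, fused to the M13 P8 major coat protein) were selected over 5 rounds against GST-fused human PRM domains. Individual clones from rounds 4-5 were tested by phage ELISA, and positive clones binding the target but not GST were sequenced. Values are the ELISA signal ratio of target over background (GST); the background signal is given separately.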

Row | Binder | phage ELISA signal ratio
1 | WGWDEMLNDPEIMRIV | 12.7

molecular target: KMT2C 1055-1137 PHD (domain begin residue: 1055, domain end residue: 1137); experiment: as above
Method: as §1

Row | Binder | phage ELISA signal ratio
2 | WGWDEMLNDPEIMRIV | 8.35

Molecular target: T2, LBR 1-67 LBR_tudor (domain begin …
Experiment: as above
Method: as §1

Row | Binder | phage ELISA signal ratio
3 | WGWDEMLNDPEIMRIV | 7.63

molecular target: PAF1 165-376 Paf1 (domain begin residue: 165, domain end residue: 376), Q8N7H5; experiment: as above
Method: as §1

Row | Binder | phage ELISA signal ratio
4 | WGWDEMLNDPEIMRIV | 6.83

molecular target: RBBP8 722-897 SAE2 (domain begin residue: 722, domain end residue: 897), Q99708; experiment: as above
Method: as §1

RBBP8 722-897 SAE2 (domain begin residue: 722, domain end residue: 897), Q99708, sequence (Q99708 whole entry): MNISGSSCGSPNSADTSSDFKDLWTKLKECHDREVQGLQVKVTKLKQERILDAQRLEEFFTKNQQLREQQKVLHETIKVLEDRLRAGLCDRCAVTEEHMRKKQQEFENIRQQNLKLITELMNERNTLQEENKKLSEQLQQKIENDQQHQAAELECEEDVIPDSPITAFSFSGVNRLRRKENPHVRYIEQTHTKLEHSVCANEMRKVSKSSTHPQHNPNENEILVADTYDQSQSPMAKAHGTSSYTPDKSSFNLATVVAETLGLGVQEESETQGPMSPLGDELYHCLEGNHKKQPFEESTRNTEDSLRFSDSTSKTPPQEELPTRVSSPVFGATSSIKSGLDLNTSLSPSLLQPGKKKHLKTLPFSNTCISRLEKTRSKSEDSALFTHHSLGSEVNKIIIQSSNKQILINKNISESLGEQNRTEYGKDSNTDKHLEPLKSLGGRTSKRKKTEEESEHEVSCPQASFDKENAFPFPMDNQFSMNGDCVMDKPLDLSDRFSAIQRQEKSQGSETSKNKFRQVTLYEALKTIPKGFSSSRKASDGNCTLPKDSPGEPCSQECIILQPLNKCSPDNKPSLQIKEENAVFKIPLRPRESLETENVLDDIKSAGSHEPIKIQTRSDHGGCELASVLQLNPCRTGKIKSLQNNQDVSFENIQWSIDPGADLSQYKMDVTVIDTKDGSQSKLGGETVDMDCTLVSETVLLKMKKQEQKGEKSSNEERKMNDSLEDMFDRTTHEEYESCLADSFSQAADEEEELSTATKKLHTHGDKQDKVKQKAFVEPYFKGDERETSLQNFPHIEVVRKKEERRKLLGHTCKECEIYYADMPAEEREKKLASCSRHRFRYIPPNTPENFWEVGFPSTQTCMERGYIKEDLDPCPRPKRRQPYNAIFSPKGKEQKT

Row | Binder | phage ELISA signal ratio
5 | WGWDEMLNDPEIMRIV | 6.44

molecular target: SETD1A 2-220 RRM_1 (domain begin residue: 2, domain end residue: 220), O15047; experiment: as above
Method: as §1

SETD1A 2-220 RRM_1 (domain begin residue: 2, domain end residue: 220), O15047, sequence (O15047 whole entry): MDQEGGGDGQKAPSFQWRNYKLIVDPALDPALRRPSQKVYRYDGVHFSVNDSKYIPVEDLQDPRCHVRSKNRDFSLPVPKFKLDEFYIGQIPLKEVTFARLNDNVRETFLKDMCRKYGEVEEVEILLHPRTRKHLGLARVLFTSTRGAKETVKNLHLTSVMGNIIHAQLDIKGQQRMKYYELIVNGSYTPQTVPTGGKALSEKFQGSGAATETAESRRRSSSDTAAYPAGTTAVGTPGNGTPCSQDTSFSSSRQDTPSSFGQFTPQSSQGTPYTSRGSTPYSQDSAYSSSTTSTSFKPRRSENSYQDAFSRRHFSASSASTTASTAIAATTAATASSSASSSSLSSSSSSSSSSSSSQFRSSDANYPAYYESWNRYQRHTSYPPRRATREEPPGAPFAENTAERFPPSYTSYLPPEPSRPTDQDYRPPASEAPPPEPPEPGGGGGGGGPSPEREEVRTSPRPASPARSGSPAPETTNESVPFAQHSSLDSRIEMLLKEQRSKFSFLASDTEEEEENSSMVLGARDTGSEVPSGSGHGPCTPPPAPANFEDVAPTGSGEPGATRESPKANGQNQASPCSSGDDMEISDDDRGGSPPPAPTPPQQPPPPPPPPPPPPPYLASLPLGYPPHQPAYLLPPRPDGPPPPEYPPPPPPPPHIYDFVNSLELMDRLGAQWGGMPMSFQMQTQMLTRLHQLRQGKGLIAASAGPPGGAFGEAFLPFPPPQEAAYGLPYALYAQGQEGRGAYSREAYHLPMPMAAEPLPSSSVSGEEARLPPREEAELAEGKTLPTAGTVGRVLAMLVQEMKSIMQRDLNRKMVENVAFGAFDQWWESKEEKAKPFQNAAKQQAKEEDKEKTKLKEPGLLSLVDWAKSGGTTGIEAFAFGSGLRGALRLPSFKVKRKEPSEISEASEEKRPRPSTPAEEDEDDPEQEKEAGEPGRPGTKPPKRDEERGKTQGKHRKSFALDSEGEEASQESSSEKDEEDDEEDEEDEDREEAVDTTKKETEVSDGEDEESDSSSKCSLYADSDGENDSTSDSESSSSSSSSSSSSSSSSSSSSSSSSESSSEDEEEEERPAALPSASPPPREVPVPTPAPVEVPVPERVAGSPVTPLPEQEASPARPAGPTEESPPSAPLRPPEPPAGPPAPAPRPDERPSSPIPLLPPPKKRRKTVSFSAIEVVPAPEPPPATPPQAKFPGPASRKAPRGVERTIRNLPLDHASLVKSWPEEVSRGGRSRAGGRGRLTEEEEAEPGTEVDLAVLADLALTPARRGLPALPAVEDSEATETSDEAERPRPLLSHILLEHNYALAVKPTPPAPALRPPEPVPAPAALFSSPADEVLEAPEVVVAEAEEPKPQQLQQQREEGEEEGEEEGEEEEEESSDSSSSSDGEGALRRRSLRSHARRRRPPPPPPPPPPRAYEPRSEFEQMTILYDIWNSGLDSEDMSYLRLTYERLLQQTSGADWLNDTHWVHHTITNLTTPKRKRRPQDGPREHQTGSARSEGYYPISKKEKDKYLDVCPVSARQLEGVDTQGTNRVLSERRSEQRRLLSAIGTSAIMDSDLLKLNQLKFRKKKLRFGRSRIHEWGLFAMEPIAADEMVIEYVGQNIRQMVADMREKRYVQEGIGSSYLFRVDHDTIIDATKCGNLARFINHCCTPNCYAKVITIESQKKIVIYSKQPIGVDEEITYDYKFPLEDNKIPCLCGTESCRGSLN

Row | Binder | phage ELISA signal ratio
6 | WGWDEMLNDPEIMRIV | 7.71

Molecular target: T3, SND1 650-910 TUDOR+SNase (domain begin …
Experiment: as above
Method: as §1

Row | Binder | phage ELISA signal ratio
7 | WGWDEMLNDPEIMRIV | 8.1

Molecular target: T4, TDRD1 261-449 TUDOR (domain begin …
Experiment: as above
Method: as §1

Row | Binder | phage ELISA signal ratio
8 | WGWDEMLNDPEIMRIV | 10.8

Molecular target: T5, ZGPAT 120-268 zf-CCCH+TUDOR (domain …
Experiment: as above
Method: as §1

Row | Binder | phage ELISA signal ratio
9 | WGWDEMLNDPEIMRIV | 7.66
